Assay results published in PubChem BioAssay (NCATS).
“And” between values parts separate entries of the source, which are not always exact repeats. Equal entries are not always repeated. Records with an inconclusive call do not appear. The source made the active and inactive calls. Unless noted, calls follow the shape of the dose curve; as a rule, active = well fitted curve in the direction sought with a large enough effect; inconclusive = small, poorly fitted or top-dose-only effect, or another doubt; inactive = no such curve, though single readings can be large; an effect the other way counts as inactive or inconclusive.

What was measured:
[1] = target: Cellular tumor antigen p53 (Homo sapiens) (UniProt P04637); assay: Primary qHTS for small molecule compounds that upregulate eGFP-tagged delta133p53alpha (in N-terminal) cells. (AID 2060322); conditions: NCI-H358 eGFP-delta133p53alpha fluorescence, 24 h; activation: stronger effect = higher value; also: nearly all actives have a fitted effect of over 75% in size; also: potency is read from the fitted curve at half-maximal effect;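 as to activation: 0% = DMSO vehicle and 100% = reference activator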
How it was run: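 NCI-H358 cells pre-induced 24 h with 10 ng/ml doxycycline to express N-terminal eGFP-delta133p53alpha, then dosed 24 h at 37C without doxycycline; fixed, Hoechst-stained, GFP intensity by laser scanning cytometry, normalized to DMSO (0%) and 57.5 uM 5-azacytidine (100%).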

[2] = target: Aldehyde dehydrogenase, mitochondrial (Homo sapiens) (UniProt P05091); assay: qHTS for Inhibitors of the Aldehyde Dehydrogenase Family (ALDH2) Confirmatory screens (AID 2061303; active = well fitted inhibition curve with a large enough effect; title and protocol of this record describe different tests; also: % is scaled to controls: 0 for no effect and ±100 for the full control effect; nearly all actives have a fitted effect of over 45% in size); conditions: ALDH inhibition qHTS; series mostly up to 45.4 µM
[3] = qHTS for Inhibitors of the Aldehyde Dehydrogenase Family (ALDH1A2, ALDH1A3, ALDH2, ALDH3A1) (AID 2061307); conditions: ALDH inhibition qHTS; series mostly up to 50.3 µM; also: % is scaled to controls: 0 for no effect and ±100 for the full control effect; nearly all actives have a fitted effect of over 50% in size
[4] = target: Aldehyde dehydrogenase, mitochondrial (Homo sapiens) (UniProt P05091); assay: qHTS for Inhibitors of the Aldehyde Dehydrogenase Family (ALDH2) Primary screen (AID 2061308); conditions: ALDH2 enzyme inhibition qHTS, 1536-well; series mostly up to 56 µM;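 also: plate controls were vehicle for no effect and reference inhibitor for full effect; nearly all actives have a fitted effect of over 55% in size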
[5] = target: Retinaldehyde dehydrogenase 3 (Homo sapiens) (UniProt P47895); assay: qHTS for Inhibitors of the Aldehyde Dehydrogenase Family (ALDH1A3) Confirmatory screens (AID 2061311); conditions: ALDH inhibition qHTS; series mostly up to 46 µM; also: nearly all actives have a fitted effect of over 60% in size
[6] = target: Retinal dehydrogenase 2 (Homo sapiens) (UniProt O94788); assay: qHTS for Inhibitors of the Aldehyde Dehydrogenase Family (ALDH1A2) Confirmation screens (AID 2061314); conditions: ALDH1A2 enzyme inhibition qHTS confirmation; series mostly up to 45.9 µM; also: nearly all actives have a fitted effect of over 65% in size
[7] = target: Aldehyde dehydrogenase 1A1 (Homo sapiens) (UniProt P00352); assay: qHTS for Inhibitors of the Aldehyde Dehydrogenase Family (ALDH1A1) Confirmatory screens (AID 2061316); conditions: ALDH inhibition qHTS; series mostly up to 47.3 µM; also: nearly all actives have a fitted effect of over 65% in size
[8] = target: Retinaldehyde dehydrogenase 3 (Homo sapiens) (UniProt P47895); assay: qHTS for Inhibitors of the Aldehyde Dehydrogenase Family (ALDH1A3) Validation screen (AID 2061312); conditions: ALDH1A3 enzyme inhibition qHTS validation, fluorescence; series mostly up to 84.7 µM; also: % is scaled to controls: 0 for no effect and ±100 for the full control effect; nearly all actives have a fitted effect of over 45% in size
[9] = target: Retinaldehyde dehydrogenase 3 (Homo sapiens) (UniProt P47895); assay: qHTS for Inhibitors of the Aldehyde Dehydrogenase Family (ALDH1A3) Primary screen (AID 2061315); conditions: ALDH inhibition qHTS; series mostly up to 56 µM;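 also: plate controls were DMSO vehicle for no effect and reference inhibitor for full effect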

Sequence of Cellular tumor antigen p53 (Homo sapiens) (P04637 whole entry, looked up): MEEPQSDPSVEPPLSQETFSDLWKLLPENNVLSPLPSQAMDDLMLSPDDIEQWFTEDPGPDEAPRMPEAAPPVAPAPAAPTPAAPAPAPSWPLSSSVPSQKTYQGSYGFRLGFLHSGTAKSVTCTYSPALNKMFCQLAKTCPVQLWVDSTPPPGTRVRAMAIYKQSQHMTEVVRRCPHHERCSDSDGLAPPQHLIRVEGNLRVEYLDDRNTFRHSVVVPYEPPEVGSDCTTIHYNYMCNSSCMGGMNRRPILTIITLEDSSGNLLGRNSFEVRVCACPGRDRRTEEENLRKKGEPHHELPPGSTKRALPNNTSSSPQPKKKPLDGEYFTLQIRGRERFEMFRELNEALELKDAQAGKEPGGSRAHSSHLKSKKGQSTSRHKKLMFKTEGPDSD

COc1ccc(NC(=O)N2CCc3c2ccc2ccccc32)cc1N1CCN(C)CC1
inactive: activation [1] 8.59% | Potency [2] | Potency [3] | Potency [4] | Potency [5] | Potency [6] | Potency [7]

NC(Cc1c[nH]c2ccccc12)C(=O)NC(CCC(=O)O)C(=O)O (stereo unspecified)
inactive: activation [1] -0.955% | Potency [2] | Potency [3] | Potency [4] | Potency [5] | Potency [8] | Potency [6] | Potency [9] | Potency [7]

Clc1cccc(COc2cncc(N3CCNCC3)n2)c1
inactive: activation [1] 14.8% | Potency [2] | Potency [3] | Potency [4] | Potency [5] | Potency [6] | Potency [9] | Potency [7]

O=c1[nH]c2cccc(N3CCN(Cc4ccc(-c5ccccc5)cc4)CC3)c2o1
inactive: activation [1] -3.82% | Potency [2] | Potency [3] | Potency [4] | Potency [5] | Potency [8] | Potency [6] | Potency [9] | Potency [7]

N[C@H]1Cc2ccccc2N(O)C1=O
inactive: activation [1] 13.7% | Potency [2] | Potency [3] | Potency [4] | Potency [5] | Potency [6] | Potency [9] | Potency [7]

O=C(Nc1cc(C(F)(F)F)cc(C(F)(F)F)c1)c1cnc(Cl)nc1C(F)(F)F
active: Potency [1] 30.1 µM
inactive: Potency [2] | Potency [3] | Potency [4] | Potency [5] | Potency [8] | Potency [6] | Potency [9] | Potency [7]

Cc1onc(-c2c(Cl)cccc2Cl)c1C(=O)N[C@@H]1C(=O)N2[C@@H]1SC(C)(C)[C@@H]2C(=O)O
inactive: activation [1] -9.21% and 6.21% | Potency [2] | Potency [3] | Potency [4] | Potency [5] | Potency [8] | Potency [9] | Potency [7]

CCNC(=O)OC1CCN(c2nncc3cc(OC)c(OC)cc23)CC1
inactive: activation [1] -7.67% | Potency [2] | Potency [3] | Potency [4] | Potency [5] | Potency [6] | Potency [9] | Potency [7]
